According to PubChem BioAssay (Tox21):
Unmarked numbers belong to inactive results. Records with an inconclusive call do not appear. Where a call stands in place of a potency, no number is given. Active and inactive are the calls of the source. The call rests on the fitted dose curve; in most records, active means well fitted curve in the direction sought with a large enough effect in the repeat runs; inconclusive means weak or mixed curves; inactive means no such curve, though single readings can be large; an effect the other way counts as inactive or inconclusive.

assay: qHTS assay for small molecule disruptors of the mitochondrial membrane potential (AID 720635); details: HepG2 mitochondrial membrane potential, Mito-MPS dye ratio; series mostly up to 83.2 µM; further: potency means the concentration at half of the fitted maximal effect
Method in brief: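 HepG2 cells exposed to compound 1 hr at 37C, then Mito-MPS dye 30 min. Ratio read of aggregate (540/590 nm) versus monomer (490/535 nm) fluorescence.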

| SMILES | Potency |
| --- | --- |
| C=CCc1cc(OC)c2c(c1)OCO2 | inactive |
| CC(C)(C1CCC(O)CC1)C1CCC(O)CC1 (stereo not drawn) | 7.7 µM (active) |
| C=CC1(C)OC(=O)N(c2cc(Cl)cc(Cl)c2)C1=O (stereo not drawn) | 54.5 µM (active) |
| COC(=O)[C@@H](N)CCCN/C(N)=N/[N+](=O)[O-] | inactive |
| CC(C)(O)C(Cl)(Cl)Cl | inactive |
| CCCC(C)(COC(N)=O)COC(N)=O | inactive |
| Cc1cc(OC(=O)N(C)C)nn1C(=O)N(C)C | inactive |
| CS(=O)(=O)Cl | inactive |
| NCC1(CC(=O)O)CCCCC1 | inactive |
| O=C(Cl)/C=C/C(=O)Cl | inactive |
| CCOC(=O)NC(C)(C)Cc1ccc(Cl)cc1 | inactive |
| O=C(Cl)C(Cl)(Cl)Cl | inactive |
| N#CN=C1SCCN1Cc1ccc(Cl)nc1 | inactive |
| CCOC1Oc2ccc(OS(C)(=O)=O)cc2C1(C)C (stereo not drawn) | inactive |
| C[N+]1(C)CCCCC1 | inactive |
| Cc1ccc(-c2nc3ccc(C)cn3c2CC(=O)N(C)C)cc1 | inactive |
| COc1cc(CCN)cc(OC)c1OC | inactive |
| CC(=O)OCC1=C(C(=O)O)N2C(=O)[C@@H](N)[C@H]2SC1 | inactive |
| O=P(O)(O)c1ccccc1 | inactive |
| Oc1ccc(Cc2ccc(O)cc2)cc1 | 54.9 µM (active) |
| C=C1CC[C@@]2(O)[C@H]3Cc4ccc(O)c5c4[C@@]2(CCN3CC2CC2)[C@H]1O5 | inactive |
| CCC(C(N)=O)N1CCCC1=O (stereo not drawn) | inactive |
| CN(C)CCc1c[nH]c2cccc(OP(=O)(O)O)c12 | inactive |
| CCC1(c2ccccc2)C(=O)N(COC)C(=O)N(COC)C1=O | inactive |
| CCCCCCCCSC(=O)Oc1cc(Cl)nnc1-c1ccccc1 | 30.6 µM (active) |
| BrCc1ccc(Br)cc1 | inactive |
| C[C@H](N)C(=O)c1ccccc1 | inactive |
| COC(=O)c1ccc(CBr)cc1 | inactive |
| CCN[C@@H](C)Cc1cccc(C(F)(F)F)c1 | inactive |

assay: qHTS assay to test for compound auto fluorescence at 590 nm (red) in HepG2 cells (AID 720674); details: HepG2 autofluorescence, red 540/590 nm, 1 h; series mostly up to 91.3 µM
Method in brief: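 HepG2 cells, 2,000 per well in MEM with 10% FBS, attached overnight at 37 C, then got 23 nL compound or DMSO. After 1 hr at 37 C, 5% CO2, red fluorescence was read at 540/590 nm against Rose Bengal sodium as reference.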

| SMILES | outcome | fluorescence, relative to Rose Bengal |
| --- | --- | --- |
| CCN(CCO)CCO | inactive |  |
| C=CCc1cc(OC)c2c(c1)OCO2 | inactive |  |
| CC(C)(C1CCC(O)CC1)C1CCC(O)CC1 (stereo not drawn) | inactive |  |
| COc1cccc(C=O)c1 | inactive |  |
| C=CC1(C)OC(=O)N(c2cc(Cl)cc(Cl)c2)C1=O (stereo not drawn) | inactive |  |
| CNC(=O)NC(O)C(Cl)(Cl)Cl (stereo not drawn) | inactive |  |
| CC(C)(O)C(Cl)(Cl)Cl | inactive |  |
| CCCC(C)(COC(N)=O)COC(N)=O | inactive |  |
| Cc1cc(OC(=O)N(C)C)nn1C(=O)N(C)C | inactive |  |
| CS(=O)(=O)Cl | inactive |  |
| COc1ccccc1OC | inactive |  |
| O=C(Cl)/C=C/C(=O)Cl | inactive |  |
| O=C(Cl)C(Cl)(Cl)Cl | inactive |  |
| CN(CCO)CCO | inactive |  |
| COC(=O)c1ccccc1CS(=O)(=O)NC(=O)Nc1nc(OC)cc(OC)n1 | inactive |  |
| CCOC1Oc2ccc(OS(C)(=O)=O)cc2C1(C)C (stereo not drawn) | inactive |  |
| C[N+]1(C)CCCCC1 | inactive |  |
| Cc1ccc(-c2nc3ccc(C)cn3c2CC(=O)N(C)C)cc1 | inactive |  |
| COc1cc(CCN)cc(OC)c1OC | inactive |  |
| CC(=O)OCC1=C(C(=O)O)N2C(=O)[C@@H](N)[C@H]2SC1 |  | 0.341% [at 18.6 µM] |
| O=P(O)(O)c1ccccc1 | inactive |  |
| CN(C)CCc1c[nH]c2cccc(OP(=O)(O)O)c12 | inactive |  |
| CCC1(c2ccccc2)C(=O)N(COC)C(=O)N(COC)C1=O | inactive |  |
| CCCCCCCCSC(=O)Oc1cc(Cl)nnc1-c1ccccc1 | inactive |  |
| O=[N+]([O-])CCO | inactive |  |
| C[C@H](N)C(=O)c1ccccc1 | inactive |  |
| CCc1cc(OC)c(C[C@H](C)N)cc1OC | inactive |  |
| COC(=O)c1ccc(CBr)cc1 | inactive |  |
| CCN[C@@H](C)Cc1cccc(C(F)(F)F)c1 | inactive |  |
